The test system of this test is Leishmania donovani. Description: Leishmania intramacrophage assay. It is filed as functional, organism-based. More on the design: scale not given: in the data most compounds retested in dose-response had high values.

Among all 69,000 compounds or so, about 1,000 (1.4%) showed an effect of 50% or more. This is one part of a sample in which strong results are shown more often than they occur.

With `OCC1(NCc2cnc(-c3ccccn3)s2)CCOCC1`, for the setting “30.3 µM, […]”, the “Percent Effect” value was -4.185%. `CNC(=O)NCC(=O)N(C)C(c1ccc(Cl)cc1)c1cccnc1` (stereo unspecified): the “Percent Effect” value (30.3 µM, […]) is given as -0.8032%. For `CN(Cc1cncnc1)[C@H]1CN(C(=O)c2ccc[nH]2)[C@@H]2CCCO[C@@H]21`, the “Percent Effect” value (30.3 µM, […]) amounted to 13.74%. Consider `CCCc1n[nH]c(C2CN(C(=O)CCCn3ccnc3)CCO2)n1` (stereo unspecified), for which, where the note is “30.3 µM, […]”, the “Percent Effect” value was 48.09%. For `CCCc1n[nH]c(C2CN(C(=O)CCCn3ccnc3C)CCO2)n1` (stereo unspecified), under “30.3 µM, […]”, the “Percent Effect” value is reported as 52.76%.

As to `CCCc1n[nH]c(C2CN(C(=O)CCCn3cccn3)CCO2)n1` (stereo unspecified), the “Percent Effect” value (30 µM, 30.03 µM) was 8.129%. As for `CCCC(=O)NCC(=O)Nc1cc(F)ccc1SCC(F)F`, where the note is “30.3 µM, […]”, the “Percent Effect” value was -46.76%. Still for that read-out and setting: then `CN(C)C(=O)CN1C[C@@H]2CC[C@H](C1)N(C(=O)CCCn1cncn1)C2`, with 3.091%. Same read-out and setting: with `CC(C)(C)n1nnnc1CN(CCc1ccccc1)Cc1ccccc1` the figure was 46.18%. As for `CC(C)(C)n1nnnc1CN(Cc1ccccc1)Cc1ccccc1Cl`, for the setting “30.3 µM, […]”, the “Percent Effect” value is -43.37%.

`CC(C)(C)n1nnnc1CN(Cc1ccccc1)Cc1ccc(Cl)cc1`: the “Percent Effect” value (30.3 µM, […]) came to 73.63%.

Take `CCC(CNC(=O)c1ccccc1OC)N1CCc2ccccc2C1` (stereo unspecified): the “Percent Effect” value (30.3 µM, […]) came out at 6.323%. For the compound `CC(C)OCCCNC(=O)CS(=O)(=O)Cc1ccc(Cl)cc1`, under “30 µM”, the “Percent Effect” value was -19.7%. As to `CCC(=O)N1CCCN(Cn2nc(C)c(Br)c2C)CC1`, the “Percent Effect” value (30.3 µM, […]) is reported as -2.566%. As for `COCC(=O)N1CCN(Cn2nc(C)c(Br)c2C)CC1`, under “30.3 µM, […]”, the “Percent Effect” value turned out to be 52.22%. Regarding `COC(=O)N1CCCN(Cn2nc(C)c(Br)c2C)CC1`, where the note is “30.3 µM, […]”, the “Percent Effect” value is -25.9%. In the case of `Cc1ccn(Cc2nc(C(C)OCC(C)C)no2)c(=O)c1` (stereo unspecified), the “Percent Effect” value (30.3 µM, […]) worked out at 4.888%. With `Cc1[nH]ccc1C(=O)N1CCC2(CC1)c1nc[nH]c1CCN2CC(C)C`, under “30.3 µM, […]”, the “Percent Effect” value stood at 14.63%. With `OC(CNC1CCSCC1)c1cccc(OCc2ccccc2)c1` (stereo unspecified), for the setting “30.3 µM, […]”, the “Percent Effect” value was found to be 77.88%. With `c1ccc(COc2cccc(CNC3CCc4ncnn4C3)c2)cc1` (stereo unspecified), the “Percent Effect” value (30 µM) was -0.9201%. As for `COc1cccc(C(O)CNC(=O)CC2CCCCC2)c1` (stereo unspecified), the “Percent Effect” value (30.3 µM, […]) is listed as -1.709%. As to `CCN1CCC(CC(=O)NCC(O)c2cccc(OC)c2)CC1` (stereo unspecified), for the setting “30.3 µM, […]”, the “Percent Effect” value is on record as 23.15%. As to `CN1CCC(NCC(O)c2cccc(OCc3ccccc3)c2)CC1` (stereo unspecified), under “30.3 µM, […]”, the “Percent Effect” value came out at 100.4%. Turning to `OC(CNC1CCOCC1)c1cccc(OCc2ccccc2)c1` (stereo unspecified), where the note is “30.3 µM, […]”, the “Percent Effect” value was 10.21%. For `CN(Cc1cnn(C)c1)C(=O)Cc1ccc2c(c1)OCCO2`, the “Percent Effect” value (30.3 µM, […]) worked out at 1.956%. On to `COCCCN(C)C1CCCN(Cc2noc(C)n2)C1` (stereo unspecified), for which the “Percent Effect” value (30 µM, 30.03 µM) was found to be 26.31%. Turning to `Cc1nc(CN(C)C2CCN(Cc3cccc4c3OCCO4)C2)no1` (stereo unspecified), where the note is “30 µM”, the “Percent Effect” value is recorded as 6.673%. Take `Cn1ccnc1CCNC(=O)NCCC1CCCCO1` (stereo unspecified): the “Percent Effect” value (30.3 µM, […]) is listed as 11.89%. In the case of `O=C(C1CCOC1)N1C[C@H]2CN(c3ccccc3)C(=O)[C@H]2C1` (stereo partly specified), the “Percent Effect” value (30.3 µM, […]) is listed as 6.072%.

For `CC1CCN(CCNC(=O)c2cncnc2C(C)C)CC1`, the “Percent Effect” value (30 µM, 30.03 µM) is 11.52%. `CCc1ncncc1C(=O)NCCN1CCC(C)CC1`: where the note is “30 µM, 30.03 µM”, the “Percent Effect” value amounted to 18.33%. Turning to `Cc1ncncc1C(=O)NCCN1CCC(C)CC1`, the “Percent Effect” value (30.3 µM, […]) is 57.89%. In the case of `Cn1cnnc1C1CCCN(C(=O)NCCOc2ccccc2)C1` (stereo unspecified), the “Percent Effect” value (30 µM, 30.03 µM) was 2.584%. Take `CCc1nc(C2CCCN2C(=O)CCc2cscn2)no1` (stereo unspecified): where the note is “30 µM”, the “Percent Effect” value is listed as -30.43%. On to `Cc1cccc(CN(Cc2ccccn2)Cc2ncc(C(C)(C)C)o2)c1`, for which the “Percent Effect” value (30.3 µM, […]) is reported as 68.09%. On to `Cc1cccc(CN(Cc2ccccn2)S(=O)(=O)N(C)C)c1`, for which the “Percent Effect” value (30.3 µM, […]) worked out at 9.457%. For `CCN(Cc1cccc(Cl)c1)Cc1ncc(C(C)(C)C)o1`, for the setting “30.3 µM, […]”, the “Percent Effect” value was 12.9%. Turning to `Cc1ccc(F)c(C(=O)N2C[C@@H](C(=O)O)[C@H](c3ccncc3)C2)c1Cl`, the “Percent Effect” value (30.3 µM, […]) turned out to be 16.35%.

With `O=S1(=O)CCC(c2nc(-c3cccc(Br)c3)no2)C1` (stereo unspecified), the “Percent Effect” value (30.3 µM, […]) stood at 2.793%. Same read-out and setting: with `COCCN(Cc1cnn(C)c1)Cc1ccc(C)o1` the figure was 22%; with `COCCN(Cc1cnn(C)c1)CC1CCOC1` (stereo unspecified), -5.95%; with `COCCN(Cc1cnn(C)c1)CC1CCN(C(C)C)CC1`, 53.86%. For the compound `c1ccc2c(N3CCCC3Cn3cccn3)ncnc2c1` (stereo unspecified), under “30 µM, 30.03 µM”, the “Percent Effect” value worked out at 38.82%. For `Cc1nccn1CC1CCCN1S(=O)(=O)Cc1ccccc1F` (stereo unspecified), under “30 µM, 30.03 µM”, the “Percent Effect” value was found to be 17.08%.

Regarding `COCc1noc(-c2cc(Cl)c3c(c2)OCO3)n1`, the “Percent Effect” value (30.3 µM, […]) is -15.75%. With `O=C(CCn1c(=O)oc2ccccc21)NCC(O)c1ccccc1` (stereo unspecified), the “Percent Effect” value (30.3 µM, […]) was 50.97%. Take `O=C(CCn1c(=O)oc2ccccc21)NCC(O)c1ccc(Cl)cc1` (stereo unspecified): the “Percent Effect” value (30.3 µM, […]) amounted to 46.94%.

Consider `O=C(CCn1c(=O)oc2ccccc21)NCC(O)c1ccc(F)c(F)c1` (stereo unspecified), for which the “Percent Effect” value (30.3 µM, […]) was determined as 41.71%. As to `OC1=C2C(=Nc3n[nH]c(O)c3C2c2ccccc2Cl)CCC1` (stereo unspecified), the “Percent Effect” value (30.3 µM, […]) turned out to be 11.34%. For `CN(C)c1cncc(C2CCN(CCO)CC2)n1`, the “Percent Effect” value (30 µM, 30.03 µM) stood at 34.76%. For `COCC(=O)N1Cc2nccn2CC(CN(C)Cc2cccnc2)C1` (stereo unspecified), under “30.3 µM, […]”, the “Percent Effect” value was 24.51%. As for `CCC(=O)N1Cc2nccn2CC(CN(C)Cc2cccnc2)C1.O=C(O)C(F)(F)F.O=C(O)C(F)(F)F` (stereo unspecified), where the note is “30 µM, 30.03 µM”, the “Percent Effect” value turned out to be 14.09%. On to `CN(Cc1cccnc1)CC1CN(C(N)=O)Cc2nccn2C1` (stereo unspecified), for which the “Percent Effect” value (30.3 µM, […]) was found to be 59.79%.

As for `NC(=O)CCn1cc(CNCCCc2ccccc2O)c2ccccc21`, where the note is “30.3 µM, […]”, the “Percent Effect” value is 30.89%. Consider `Cc1ccsc1CNCC1CCCN1c1cccnn1` (stereo unspecified), for which the “Percent Effect” value (30 µM) is 29.66%. Take `CC(C)N1CCC2(CCCN(Cc3ccc(F)cc3)C2=O)C1` (stereo unspecified): the “Percent Effect” value (30.3 µM, […]) is listed as 12.06%. On to `CCCc1cc(N2CCC(N[C@H]3CC[C@H](O)CC3)CC2)nc(C)n1`, for which the “Percent Effect” value (30.3 µM, […]) is 8.442%. Take `Cc1nn(C)c2cn(CC(=O)N3CCN(c4ccccc4)CC3)nc12`: the “Percent Effect” value (30.3 µM, […]) is 30.49%. In the case of `CN1CCN(c2ccc(Br)cc2NC(=O)c2ccco2)CC1`, where the note is “30.3 µM, […]”, the “Percent Effect” value worked out at 53.58%.

`CN1CCN(c2ccccc2NC(=O)c2ccco2)CC1`: the “Percent Effect” value (30.3 µM, […]) is listed as 13.32%.

As to `CN1CCN(c2ccc(Cl)cc2NC(=O)c2ccco2)CC1`, where the note is “30.3 µM, […]”, the “Percent Effect” value stood at 18.57%.

Regarding `Cc1ccc(C(=O)O)cc1-c1cccc2c1CCNC2`, the “Percent Effect” value (30.3 µM, […]) is listed as 17.04%. Take `O=C(c1ccnnc1)N1C[C@H](OCC2CC2)[C@H]2COC[C@H]21`: under “30.3 µM, […]”, the “Percent Effect” value stood at 15.2%. Turning to `CCOc1ccc(Cl)c(C(=O)NC(C(N)=O)c2ccccc2)n1` (stereo unspecified), where the note is “30.3 µM, […]”, the “Percent Effect” value came out at 28.97%. As to `Cc1cccc(CN2C(=O)CC[C@@H]3[C@H]2CCN3Cc2ccc(C)s2)n1.O=C(O)C(F)(F)F.O=C(O)C(F)(F)F`, the “Percent Effect” value (30 µM, 30.03 µM) turned out to be 7.01%. Take `CN(C)S(=O)(=O)NC1CCCc2c1cnn2-c1ccc(C(C)(C)C)cc1` (stereo unspecified): the “Percent Effect” value (30.3 µM, […]) came out at 27.24%. For the compound `NC1CCCc2c1cnn2-c1cc(F)cc(F)c1` (stereo unspecified), the “Percent Effect” value (30.3 µM, […]) is -4.914%. In the case of `Cc1ccc(-n2ncc3c2CCCC3N)cc1C` (stereo unspecified), the “Percent Effect” value (30.3 µM, […]) turned out to be 72.93%. With `CC(C)(C)c1ccc(-n2ncc3c2CCCC3N)cc1` (stereo unspecified), the “Percent Effect” value (30.3 µM, […]) stood at 27.02%. For `Cc1ccc(-n2ncc(C(=O)N(C)C3CCN(C)CC3)c2N)cc1C`, the “Percent Effect” value (30.3 µM, […]) amounted to 14.5%. With `Cc1cc(C)cc(-n2ncc3c2CCCC3N)c1` (stereo unspecified), the “Percent Effect” value (30.3 µM, […]) is listed as 79.9%.
